# Results as given in the OligoGym collection.
# Target: WDR59
# Experiment: pooled miR-30 sensor sort-seq; sequence = guide strand
# Details: shRNA
# Further: reference of the scale not given here.
row,Sequence,sensor-assay potency score (higher = more potent)
1,ATAGACAACACACAAAGCGCAG,-1.07
2,TTGATCTGTCGATTGCCAGAGT,-0.462
3,TTAGCTTTCATGGTGGATGTGA,0.497
4,TAACCTGCTCCGCAGAACCTGG,-1.45

# Target: WDR74
# Experiment: as above
# Details: shRNA
row,Sequence,sensor-assay potency score (higher = more potent)
1,TGTCTCTGTGTCTTCTAGGGGC,-0.152
2,TATCTTCAAAGCATTCTCTTTC,-0.0108
3,ATATCTTCAAAGCATTCTCTTT,-1.27
4,TTCAAGATCCCAGTCTCGGTGC,-0.0333
5,TTTCGCTGAAGATTTACCCCTT,0.223
6,TGGATCATAAACACGGACCTGG,0.064
7,TATCCTCAAGACTCTGTCCAAG,-0.997
8,TGACAAGCTTCTGTGATCCTGG,0.195
9,TTCACCGTCCTGTCCGCGCAGC,-1.09
10,TTGAGACTTGAGATAAACCTTA,0.692
11,TAGTGAGTACTCTCCATAGGTG,-0.709
12,TTCTTCTTTCTCCGTCTCGTTT,-0.81
